Unmarked numbers belong to inactive results. Calls of active or inactive are those of the source. Cut-off read from the data, not from the text of the source: active = fold change mostly below about -2 (no sharp cut-off); inactive = mostly above about -1.8.

The nature of this test: modulation of TERT promoter-driven luciferase – cell-based, luciferase reporter, human, primary screen (AID 1259240). The conditions noted are these: A2780 TERT promoter luciferase reporter, 16 h; at 20 µM, fold versus average of vehicle-only wells.
Regarding `CCn1c(Oc2ccccc2)nc2c1c(=O)n(C)c(=O)n2C`, the fold change was -1.53.
Same read-out and setting: the same measure for `CC(C)Cc1cc(C(=O)Nc2cnn(Cc3ccc(F)cc3)c2)no1`: -1.44; for `N#Cc1ccc(Cn2c(=O)n(Cc3ccccc3Cl)c(=O)c3cccnc32)cc1`: -1.11.
On the same count and under the same terms, as for `COc1ccc(-c2cc(N3C(=O)Nc4ccccc4N3O)n[nH]2)cc1OC`, the figure is 1.2; as for `O=C(CSc1nc(-c2ccco2)cc(C(F)(F)F)n1)N1CCOCC1`, -2.11 (active); as for `C=CCN1C(=O)C2(/C(=C(/O)c3ccccc3)C(=O)C(=O)N2CCCN2CCOCC2)c2ccccc21` (stereo not given), 1.29.
Consider `Cc1ccc(-c2cc(C(F)F)n3ncc(C(=O)NCc4cccnc4)c3n2)cc1`, for which the fold change was -1.5.
As for `Cn1cnc2c(sc3nc(N4CCOCC4)c4c(c32)CC(C)(C)OC4)c1=O`, the fold change was 1.1.
Still for that read-out and setting: the same measure for `CCN1/C(=C/C=C/c2sc3cc(NC(C)=O)ccc3[n+]2CC)Sc2cc(NC(C)=O)ccc21`: -2.62 (active).
Take `Cn1c(SCC(=O)Nc2ccc(F)cc2)nnc1-c1c[nH]c2ccccc12`: the compound was classed as inactive.
Take `O=C(Cn1ncc2c3ccccc3n(Cc3cccc(Cl)c3)c2c1=O)NCc1cccnc1`: the fold change is -1.25.
Same read-out and setting: the same measure for `CC(C)C(C(=O)O)N1C(=O)/C(=C/c2cccs2)SC1=S` (stereo not given): -3.32 (active).
On the same count and under the same terms, as for `CCOC(=O)N1CCC(Nc2c(N(CC)CC)c(=O)c2=O)CC1`, the figure is 1.22.
Regarding `CC(C)Cc1nnc(NC(=O)CSc2nc(N)cc(=O)[nH]2)s1`, the outcome was active.
`Cc1ccc(-c2n[nH]c3c2C(c2cccc([N+](=O)[O-])c2)NC3=O)cc1` (stereo not given): the fold change is 1.04.
Same read-out and setting: as for `O=C1C(=O)N(CC(=O)N2CCCCC2)c2ccccc21`, the figure is 1.04; as for `CCc1c(C)sc(NC(=O)c2cc(C)no2)c1C#N`, 1.32; as for `COc1ccc(-c2n[nH]c3c2C(c2ccccc2)NC3=O)cc1` (stereo not given), -1.24.
Turning to `O=C(O)c1cc(S(=O)(=O)O)cc(Nc2c3ccccc3nc3ccccc23)c1O`, the fold change is -1.04.
The same measure, in the same setting: the same measure for `N#Cc1cn(CC(=O)NCCc2c[nH]c3ccccc23)c2ccccc12`: -1.14; for `CSCCC(C(=O)O)N1C(=O)/C(=C/c2cccnc2)SC1=S` (stereo not given): -1.77; for `NCCn1c(-c2cccnc2)n[nH]c1=S`: -1.19.
On the same count and under the same terms, as for `Cc1ccc(Cn2ccc(NC(=O)c3noc(C(C)C)c3[N+](=O)[O-])n2)cc1`, the figure is -2.42 (active); as for `CCCCNC(=O)c1ccc(CNc2c(NC3CCCC3)c(=O)c2=O)cc1`, 1.11; as for `COc1ccc2cc3c(N)nn(C(=O)Cn4nc([N+](=O)[O-])c(Br)c4C)c3nc2c1`, -1.45.
As for `O=C(Cn1c(=O)c2ccccc2n(CC(=O)Nc2ccc(F)cc2F)c1=O)NCc1ccco1`, the fold change was -2.2 (active).
On the same count and under the same terms, as for `COCCNc1cc(C)nc2c(-c3ccc(Cl)cc3)c(C)nn12`, the figure is -1.07.
On the same count and under the same terms, the same measure for `Nc1cc(-c2ccccc2)nn1S(=O)(=O)c1ccc(Br)cc1`: 1.63; for `CCOC(=O)Cn1c(=O)oc2cc(S(=O)(=O)NCCC(C)C)ccc21`: -1.
`COc1ccc(Cl)cc1Nc1nc(-c2c(C)nc3ncccn23)cs1`: the fold change is -3.45 (active).
For the compound `CCOC(=O)Cc1csc(NC(=O)Nc2cccs2)n1`, the fold change is 1.33.
Same read-out and setting: as for `CCS(=O)(=O)Nc1ccc(C2=NN(S(=O)(=O)c3ccc(F)cc3)C(c3cccs3)C2)cc1` (stereo not given), the figure is 1.07; as for `Cc1ccc(NC(=O)CC2Sc3ccc(C(F)(F)F)cc3NC2=O)cc1C` (stereo not given), -1.24; as for `CC(C)(C)NC(=O)CSc1nc(-c2ccc(F)cc2)cc(C(F)(F)F)n1`, -1.59.
Consider `CCOC(=O)N1CCN(c2c(N(CC)CCN(C)C)c(=O)c2=O)CC1`, for which the fold change is -1.33.
On the same count and under the same terms, as for `OCCn1c(-c2ccc(Br)cc2)cn2c3ccccc3nc12`, the figure is -1.06; as for `CN1CCc2c(sc3c2C(=O)NC(c2cccc(Cl)c2Cl)N3)C1` (stereo not given), -1.43; as for `O=C(NCc1ccc(Cl)cc1)Nc1ccc2snnc2c1`, -1.36.
On the same count and under the same terms, as for `CC(=O)N(C1=C(N(C)C)C(=O)c2ccccc2C1=O)c1cc(C)cc(C)c1`, the figure is -1.54; as for `Cc1nc(SCC(=O)NCC2CCCO2)c2c(=O)n(C)c(=O)n(C)c2n1` (stereo not given), 1.01.

The record behind these values is PubChem BioAssay AID1259240 (Keith Lab, Institute of Cancer Science, University of …, 2017).
